NR3A LBD binder: modulates the human NR3A ligand-binding domain | AID 1259313 | NR3A LBD differential scanning fluorimetry, Tm shift; 0% = protein alone, 100% = glycine-bound protein | Tm shift relative to glycine control, % at 25 µM | 2.5% of 340,000 active;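 active means melting temperature shift of at least 10% of the positive control shift, at one fixed dose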
FAS-TE inh: FAS thioesterase (human) inhibition; P49327; recombinant FAS-TE, OMFH fluorogenic substrate, fluorescence endpoint; inhibition, % at 15 µM; 0.67% of 360,000 active; AID 602261;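 active means compounds whose normalised, plate-corrected inhibition of enzyme fluorescence in the single-dose primary screen is 50% or more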
MPTP inh: blocks calcium-induced mitochondrial swelling; 1.4% of 360,000 active; isolated mouse mitochondria, Ca2+ swelling absorbance, 30 min; inhibition, % at 10 µM; AID 602449;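 active means inhibition of 50% or more, scaled per plate between neutral and stimulator controls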
beta cell repl: induces beta-cell replication in MIN6 cells; MIN6 cells proliferation, ATPlite luminescence, 48 h; cells starved in 0.2% serum; 100% = growth in 10% serum; AID 2380; proliferation, % at 10 µM; 0.29% of 330,000 active;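 active means compounds whose signal lies at least 3.5 SD above the mean of all wells on their plate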
p-CIP stab down: p/CIP protein destabilization; Q05BA5; F442A p/CIP-EGFP cells, EGFP fluorescence, 16 h; decrease of EGFP signal, % at 10 µM; 0.01% of 290,000 active; AID 1984;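 active means EGFP signal decrease of at least 30% at 10 µM or well 3 SD below plate mean, unless failing retest; inactive means the rest, including hits failing retest or dose response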
Hits are given with their value; 0 = inactive; - = not tested or not shown. Shown are actives, neighbours in structure and some others; about 4.1% of the full set was active somewhere.

SMILES | NR3A LBD binder | FAS-TE inh | MPTP inh | beta cell repl | p-CIP stab down
Cc1c(NC(=O)c2ccc3c(c2)OCO3)cccc1-c1nc2ccccc2s1 | 0 | 0 | 0 | 0 | 0
Cc1ccc(C(=O)NCC(=O)Nc2ccc(C)c(S(=O)(=O)Nc3ccc(Cl)cc3)c2)s1 | 11 | 0 | 0 | 0 | 0
CC1CN(S(=O)(=O)c2csc(C(=O)Nc3ccccc3)c2)CC(C)O1 (stereo unspecified) | 15.5 | 0 | 0 | 0 | 0
Fc1ccc(-c2csc(Nc3ccccn3)n2)c(F)c1 | 32 | 0 | 0 | 0 | 0
Cc1cccc(C(=O)Oc2ccc(/C=N/NC(=O)Cc3ccc([N+](=O)[O-])cc3)cc2)c1 | 0 | 0 | 0 | 0 | 0
O=C(NS(=O)(=O)c1ccccc1)c1cccc(Br)c1 | 21 | 0 | 0 | 0 | 0
COc1ccccc1NS(=O)(=O)c1cc([N+](=O)[O-])ccc1N/N=C/c1c(C)[nH]c2ccccc12 | 29 | 0 | 0 | 0 | 0
COc1cccc(NC(=O)CN(C)C(=O)c2cn(-c3ccccc3)nc2-c2cccs2)c1 | 14.1 | 0 | 0 | 0 | -
CN(C)S(=O)(=O)c1cc(NC(=O)COC(=O)Cc2ccc(Cl)cc2Cl)ccc1Cl | 0 | 0 | 0 | 0 | 0
O=C(c1ccc2ccccc2c1)N1CCN(c2ccc([N+](=O)[O-])c(N3CCOCC3)c2)CC1 | 17 | 0 | 0 | 0 | 0
O=[N+]([O-])c1cccc(-c2cc(-c3cc(Br)ccc3O)[nH]n2)c1 | 12.7 | 0 | 0 | 0 | 0
COc1ccc(NC(=O)Nc2nnc(CC(=O)Nc3ccccc3)s2)cc1 | 0 | 0 | 0 | 0 | 0
CCNC(=O)COC(=O)c1ccc(-c2nc3ccccc3s2)s1 | 0 | 0 | 0 | 0 | 0
CCCCCCn1cc(CN2CC(N3CCCCC3)CS2(=O)=O)nn1 (stereo unspecified) | - | 0 | 0 | - | -
CCOC1=C2CN(S(=O)(=O)c3ccc(C)cc3)C(c3ccc(CC)cc3)CC2n2c(=O)n(-c3ccccc3)c(=O)n2C1 (stereo unspecified) | - | - | 0 | - | -
O=C(/C=C/c1ccc(N2CCCCC2)c([N+](=O)[O-])c1)c1ccc(O)cc1 | 10.7 | 0 | 0 | 0 | 0
CC(=O)Nc1ccc(NC(=O)C(C)OC(=O)c2cc(S(=O)(=O)N(C)C)ccc2N2CCCC2)cc1 (stereo unspecified) | 0 | 0 | 0 | 0 | -
Nc1c(-c2cccs2)cnc2c(-c3ccc(F)cc3)cnn12 | 30 | 0 | 0 | 0 | 0
CC(C)C(=O)NNc1ccc(C(F)(F)F)cn1 | 0 | 0 | 0 | 0 | 0
C=CCn1c(SCC(=O)Nc2ccccc2-c2ccccc2)nc2cc(C(=O)O)ccc2c1=O | 0 | 0 | 0 | 0 | 0
COC(=O)c1ccccc1COc1cccn2c(N(C)Cc3cccs3)c(C)nc12 | - | 0 | 0 | - | -
CCc1cccc2c(C(=O)COC(=O)c3ccc(O)cc3)c[nH]c12 | 15 | 0 | 0 | 0 | 0
CCOc1ccc(S(=O)(=O)N2CCCC2)cc1 | 12.7 | 0 | 0 | 0 | 0
CCCCCC(C)NC(=S)NC(=O)c1cc(S(=O)(=O)N2CCOCC2)ccc1C (stereo unspecified) | 0 | 0 | 0 | 0 | 0
O=C(CNc1cccc(C(F)(F)F)c1)N/N=C/c1cn(-c2ccccc2)nc1-c1ccccc1 | 34 | 0 | 0 | 0 | 0
SMILES | NR3A LBD binder | FAS-TE inh | MPTP inh | beta cell repl | p-CIP stab down
O=[N+]([O-])c1ccc(NCCOc2ccccc2Cl)nc1 | 16 | 0 | 0 | 0 | 0
CCc1nc2c(OCC(=O)C(C)(C)C)cccn2c1N(C=O)Cc1ccc(OC)cc1 | - | 0 | 0 | - | -
Cc1ccc2[nH]c(C(=O)N/N=C/c3ccccc3C(=O)O)c(-c3ccccc3)c2c1 | 0 | 0 | 0 | 0 | 0
O=C(Nc1ccc(Oc2cccnc2)cc1)C1CCN(Cc2ccc(F)cc2)CC1 | 0 | 0 | 0 | 0 | 0
O=C(N/N=C/c1c[nH]c2ccccc12)C1COc2ccccc2O1 (stereo unspecified) | 28 | 0 | 0 | 0 | 0
CC(=O)Nc1ccc(S(=O)(=O)NC(C)C(=O)OCC(=O)Nc2ccc(F)cc2Cl)cc1 (stereo unspecified) | - | 0 | 0 | - | -
O=C(NC(C(=O)c1ccccc1)N1CCCCCC1)c1ccco1 (stereo unspecified) | 0 | 0 | 0 | 0 | 0
O=c1[nH]cnc2c1nnn2C1OC(CO)C(O)C1O (stereo unspecified) | - | 0 | 0 | - | -
Nc1nc2ncccn2c1-c1ccc(F)c(F)c1 | - | - | 0 | - | -
O=C(Nc1ccc(O)cc1)c1cc2ccccc2c(=O)s1 | 24 | 0 | 0 | 0 | 0
CC(=O)Nc1nc2ccc(NC(=O)c3ccco3)cc2s1 | 0 | 0 | 0 | 0 | 0
CCCCNC(=O)c1c(N)[nH]c(C(=O)c2ccccc2)c1-c1ccccn1 | - | 0 | 0 | - | -
Cc1cc([N+](=O)[O-])nn1CCCC(=O)Nc1sc2c(c1C(N)=O)CCCC2 | 17 | 0 | 0 | 0 | 0
O=C(O)c1ccc(/C=C2/SC(=S)N(Cc3ccccc3)C2=O)cc1 | 20 | 0 | 0 | - | 0
COCCn1c(SCC(=O)Nc2cccc(OC)c2)nnc1-c1ccccc1 | 10.5 | 0 | 0 | 0 | 0
C=CCn1c(SCC(=O)Nc2ccc(F)cc2)nc2cc(C(=O)O)ccc2c1=O | 15 | 0 | 0 | 0 | 0
CCc1ccc(NC(=O)c2ccc(NC3=NC4CS(=O)(=O)CC4S3)cc2)cc1 (stereo unspecified) | 13 | 0 | 0 | 0 | 0
Cc1cc(C(=O)N2CCCC(N3CCN(c4cccc(C(F)(F)F)c4)CC3)C2)no1 (stereo unspecified) | 20 | 0 | 0 | 0 | 0
Cc1ccccc1C(=O)NCC(=O)OC(C)C(=O)NC(C)CCc1ccccc1 (stereo unspecified) | 0 | 0 | 0 | 0 | -
C=CCC[C@H](Cc1ccc(F)cc1)C(=O)OC[C@@H](NC(=O)[C@@H](CC=C)CC(=O)N[C@@H](CO)Cc1ccccc1)C(C)(C)C | 31.0 | 0 | 0 | 0 | -
COc1ccccc1NS(=O)(=O)c1ccc(C)c(C(=O)NCC(c2cccs2)N2CCOCC2)c1 (stereo unspecified) | 0 | 0 | 0 | - | -
O=C(Nc1nc(-c2ccccc2)cs1)Nc1ccc(F)cc1F | 0 | 0 | 0 | 0 | 0
F[B-](F)(F)c1cncc2ccccc12 | 0 | 0 | 0 | - | -
CC1(C)OCC(CNC(=O)c2[nH]c(C(F)(F)F)nc2-c2ccccc2)O1 (stereo unspecified) | - | 0 | 0 | - | -
Cn1c(SCC(=O)N2c3ccccc3Sc3ccc(Cl)cc32)nnc1-c1ccco1 | 11 | 0 | 0 | 0 | 0
SMILES | NR3A LBD binder | FAS-TE inh | MPTP inh | beta cell repl | p-CIP stab down
CCCCCCC(C)OC(=O)Nc1cccc2ccccc12 (stereo unspecified) | 10 | 0 | 0 | 0 | 0
O=c1[nH]c(C2CCN(S(=O)(=O)c3cccc(C(F)(F)F)c3)CC2)nc2c1nnn2Cc1cccc(F)c1 | 16 | 0 | 0 | 0 | 0
CCCCNC(=O)C1(C)CCCCN1C(=O)c1c(C)noc1C (stereo unspecified) | - | 0 | 0 | - | -
O=C(N/N=C/c1cccs1)c1cc(-c2ccc3ccccc3c2)n[nH]1 | 13 | 0 | 0 | 0 | 0
COc1ccc(-c2ncccc2OC(=O)C23CC4CC(CC(C4)C2)C3)cc1 | 16.4 | 0 | 0 | 0 | 0
CN=Cc1nc(-c2ccccc2)oc1O | 0 | 0 | 0 | 0 | 0
Cc1nc2ccc(NC(=O)c3sccc3C)cc2s1 | 32.4 | 0 | 0 | 0 | 0
COc1cccc(C(=O)/C=C/Nc2ccc(S(=O)(=O)Nc3ncccn3)cc2)c1 | 0 | 0 | 0 | 0 | 0
COc1ccc(C(=O)/C=C/Nc2cccc(O)c2)cc1 | 19 | 0 | 0 | 0 | 0
